The source of these data is PubChem BioAssay (NCATS).

Potency and affinity values are given separately. Calls of active or inactive are those of the source. The rule behind the calls is not given here.
Note: 0% is about no effect.

For this test the following is noted: Ebola virus entry assay, green fluorescence channel.
As for `Cc1c(N)cccc1C(F)(F)F`, the efficacy was 32.5% (inactive). With `CCCCC1C(=O)N(c2ccccc2)N(c2ccccc2)C1=O`, the efficacy was -25% (inactive).

As to `CC(C)(Cc1c[nH]c2ccccc12)NCC(O)COc1ccccc1C#N` (centres undefined), the efficacy was 48.7% (inactive). For the molecule `CN(C)CCN(Cc1ccccc1)c1ccccn1`, the efficacy is 35.7% (inactive). With `CO[C@]1(NC(=O)CSC(F)F)C(=O)N2C(C(=O)O)=C(CSc3nnnn3CCO)CO[C@H]21` the figure was -28.6% (inactive); with `COc1ccc(CN(CCN(C)C)c2ccccn2)cc1`, 22.5% (inactive); with `O=c1[nH]sc2cc(Cl)ccc12`, -42.1% (inactive). With `O=C(OCc1ccccc1)c1ccc(O)cc1` the figure was -29.7% (inactive); with `CC(C)NCC(O)COc1ccc(COCCOC(C)C)cc1` (centres undefined), 22.5% (inactive). Regarding `C=C[C@@]1(C)CC(=O)[C@]2(O)[C@@]3(C)[C@@H](O)CCC(C)(C)[C@@H]3[C@H](O)[C@H](OC(C)=O)[C@@]2(C)O1`, the efficacy is 10.9% (inactive). With `COCCc1ccc(OCC2CO2)cc1` (centres undefined) the figure was 25.5% (inactive).

Turning to `CC(Cc1cccc(C(F)(F)F)c1)NCCOC(=O)c1ccccc1` (centres undefined), the efficacy is 23% (inactive).

Regarding `Oc1ccc(Cl)cc1Cc1cc(Cl)ccc1O`, the efficacy was 31.6% (inactive). As to `CC(C)C[C@@H](N)C(=O)O`, the efficacy is 14.3% (inactive). Take `CCCCCCCCCCCCCCCCC(C(=O)O)C(O)(CC(=O)O)C(=O)O` (centres undefined): the efficacy is -32% (inactive). Turning to `O=C(/C=C/c1ccc(O)c(O)c1)O[C@@H]1C[C@@](OC(=O)/C=C/c2ccc(O)c(O)c2)(C(=O)O)C[C@@H](O)[C@@H]1O`, the efficacy is 21.8% (inactive).

For `C[C@]12CC[C@@H]3c4ccc(O)cc4CC[C@H]3[C@@H]1CC[C@@H]2OC(=O)CCC1CCCC1`, the efficacy was 23.9% (inactive).

In the case of `NC(=O)C(=O)N/N=C/c1ccc([N+](=O)[O-])o1`, the efficacy is 21.5% (inactive). Take `COC(=O)[C@H]1[C@H]2C[C@@H]3c4[nH]c5cc(OC)ccc5c4CCN3C[C@H]2C[C@@H](OC(=O)/C=C/c2ccc(O)c(OC)c2)[C@@H]1OC`: the efficacy is -80.1% (inactive). With `CCc1cc(Cl)c(OC)c(C(=O)NC[C@@H]2CCCN2CC)c1O` the figure was 38.6% (inactive); with `O=S1(=O)c2cccc3cccc(c23)N1CCCN1CCN(c2ccc(F)cc2)CC1`, -13.1% (inactive); with `CC(C)n1nc(-c2cc3cc(O)ccc3[nH]2)c2c(N)ncnc21`, 37.9% (inactive). For `CC1=C(C(=O)O)N2C(=O)[C@@H](NC(=O)[C@H](N)C3=CCC=CC3)[C@H]2SC1`, the efficacy was -21.8% (inactive). With `CO/N=C(/C(=O)N[C@@H]1C(=O)N2C(C(=O)O)=C(Cn3nnc(C)n3)CS[C@H]12)c1csc(N)n1`, the efficacy is 14.5% (inactive).

As for `CC[C@H](NC(C)C)[C@H](O)c1ccc(O)c2[nH]c(=O)ccc12`, the efficacy is -13.2% (inactive). Turning to `Cc1ccc(C(=O)Nc2ccc(S(=O)(=O)O)c3cc(S(=O)(=O)O)cc(S(=O)(=O)O)c23)cc1NC(=O)c1cccc(NC(=O)Nc2cccc(C(=O)Nc3cc(C(=O)Nc4ccc(S(=O)(=O)O)c5cc(S(=O)(=O)O)cc(S(=O)(=O)O)c45)ccc3C)c2)c1`, the efficacy was 21.5% (inactive). Turning to `CCCOc1ccc(C(=O)OCCN(CC)CC)cc1N`, the efficacy was 35% (inactive). `NC(N)=NN=C(/C=C/c1ccc([N+](=O)[O-])o1)/C=C/c1ccc([N+](=O)[O-])o1`: the efficacy was -41.4% (inactive). Consider `Cc1ccc(=O)n(-c2ccccc2)c1`, for which the efficacy was -13.1% (inactive).

Take `C[C@H](N)C(=O)N[C@@H](C)C(=O)NC1[C@H]2CN(c3nc4c(cc3F)c(=O)c(C(=O)O)cn4-c3ccc(F)cc3F)C[C@@H]12` (some centres undefined): the efficacy was 11% (inactive). In the case of `Cc1cccc(Nc2cc(Cl)nc(SCC(=O)O)n2)c1C`, the efficacy was 19.8% (inactive). As for `c1ccc(CC2=NCCN2)cc1`, the efficacy is -17.9% (inactive). As for `Oc1ccc(Cl)cc1Sc1cc(Cl)ccc1O`, the efficacy is -28.7% (inactive).

Consider `CCOC(=O)N1CCC(n2c(=O)[nH]c3cc(Cl)ccc32)CC1`, for which the efficacy is 43.9% (inactive).

For `Cc1cc2c(OCC(CNC(C)(C)C)OC(=O)c3ccccc3)cccc2[nH]1` (centres undefined), the efficacy was 15.1% (inactive).

Consider `COc1ccc2nc(NC(=O)Nc3ccccc3)sc2c1`, for which the efficacy is -33.8% (inactive). `C#C[C@]1(O)CC[C@H]2[C@@H]3CCc4cc(O)ccc4[C@H]3CC[C@@]21C`: the efficacy is -19.9% (inactive).

On to `CC1(C)O[C@@H]2C[C@H]3[C@@H]4CCC5=CC(=O)CC[C@]5(C)[C@@]4(F)[C@@H](O)C[C@]3(C)[C@]2(C(=O)CCl)O1`, for which the efficacy was 53.9% (inactive). With `C=C1C[C@H]2[C@@H]3C=C(C)C4=CC(=O)CC[C@]4(C)[C@H]3CC[C@]2(C)[C@@]1(OC(C)=O)C(C)=O`, the efficacy was -35.6% (inactive).
